# Test results as given in PubChem BioAssay AID1508600 (Functional Genomics Laboratory (NCATS/FGL), 2020).
# Hit rate of the full screen: of about 53,000 sequences, about 3,700 (7%) were called active. The full list was thinned out, with actives kept by preference. Values without a mark were called inactive.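 How the source made its calls: active means gene knockdowns whose robust z-score for IL-1 alpha signal is at least 2 or at most -2, so actives lie on both sides; inactive means the rest.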
# Assay: Components of the Cytosolic LPS Sensing Pathway: Gene Identification via Genome-wide siRNA Screen
# Conditions: RAW264.7 macrophages, IL-1a HTRF, actives lie on both sides, screened at 100 nM (by protocol), cells primed 5 h with Pam3CSK4 first
# Excerpt: Non-canonical inflammasome activation by cytosolic LPS is a critical component of the host response to Gram-negative bacterial infection, however we lack a comprehensive understanding of the cellular processes that control this pathway. Here we describe a genome-wide siRNA screen to identify genes regulating the mouse macrophage IL-1 alpha response to cytosolic LPS.
# RAW264.7 cells were maintained in complete DMEM media, comprising DMEM with 4.5 g/L glucose, 10% FBS (Gemini Bio-Products, West Sacramento, CA), 2 mM Glutamine (Lonza) and 20 mM HEPES (Lonza), hereafter complete DMEM.
# The RNAi screen was conducted in 384-well format using the Ambion Silencer Mouse Genome siRNA Library (#4391425), which consists of three unique, nonoverlapping, nonpooled siRNAs for each of 17,000 gene targets. siRNA reagents ([…]) were stamped into 384-well white flat-bottom microplates (Corning, 3570) using a Velocity11 VPrep liquid handling system (Agilent) integrated into a BioCel robotic platform (Agilent) in columns 1-22, leaving columns 23-24 empty for negative (Ambion, Negative control #1) and positive (mouse Casp4) controls, respectively. The median value of each plate's negative control column was used to normalize sample wells, and the positive control was used to assess transfection efficiency and assay performance.
# Lipofectamine RNAiMAX Transfection Reagent ([…]; Invitrogen) was added in […] serum-free, antibiotic-free media to plate wells using a Thermo Scientific Matrix WellMate and Microplate Stacker. Plates were incubated for 45 min at room temperature to allow for the sufficient formation of siRNA-lipid complexes. Cells were seeded at a density of 1x10^4 cells per well in 20 microL media containing 20% (vol/vol) FBS without antibiotics. The final concentration of siRNA in each well was 100 nM. Cells were cultured for 48h at 37 degrees C in 5% CO2 before addition of […] of TLR ligand Pam3CSK4 for 5 hours. The medium was then removed, replaced with […] growth media and cell were transfected with […] of LipidA and TransIT-TKO (Mirus) for 24 hour. At the end of the LipidA treatment, […] of supernatant was transferred to a 384 Greiner Bio-one non-binding low volume plate and […] of IL-1a HTRF reagent (Cisbio, 62MIL1APEH) was added and incubated at room temperature overnight. The plates were read on an EnVision plate reader (PerkinElmer). Cell viability was measured by adding 20ul Cell Titer Glo to the original plate and running a luminescence read on the EnVision. The quantified IL-1a signal for each siRNA gene-targeted well was divided by the median of the negative control wells and multiplied by 100 to achieve a negative control normalized value for each well/siRNA. This normalized value was then used to generate a robust z-score by first taking the log of each value and then by subtracting the median and dividing by the […].
row,Sequence,z-score
1,ACUGUAUGAAGAGGAAACATT against Krt87,-2.14 (active)
2,GGUUCUGGACUUCAUCCUCTT against Ocstamp,1.42
3,GCAAAUGCGACUUUACACATT against Top1,2.56 (active)
4,GGAGGUGAAGCUUCGAAUGTT against Slc25a10,0.052
5,GGCUUUGUUAGUCUAUGACTT against Dzip1l,-0.552
6,GGAUAGAGCACAGAUCCAGTT against St8sia5,2.38 (active)
7,CGAACUUGUACAGAAGAAUTT against Slfn3,-0.311
8,UCACCCUGUUCGUAAUCAUTT against Olfr467,-0.17
9,CCGCAGUUGUCUUUCAAGATT against Dcaf1,0.724
10,CCUUAUGCAUGACUUGAGUTT against Exoc4,-0.2
11,GCCUAGACAAUGGUGACCUTT against Nsfl1c,-0.772
12,GGACUGUGAACAACUUUCGTT against Tcim,-1.07
13,GCUGUUCCUCUUUCUUUCUTT against Olfr522,0.315
14,CCUUGGGACAAGCAUAUAUTT against Psg25,0.901
15,GGCUAAAACAAGUGAAUGGTT against Gli3,-0.619
16,GGUGAUGAAGAGGUUCCCUTT against Fzd4,-0.868
17,GGGACUGGAACAAUAGAGGTT against BC030500,0.626
18,GGACUUGGUUUAUGAAACATT against Kif9,-1.33
19,GGCAGAGAGAUGUUACAAGTT against Ccl8,0.408
20,GGCAGCUUCAGGAACCAAUTT against Krt5,-2 (active)
21,GGUUCUCUAACAGAACUUUTT against Zc3h6,0.768
22,GGAAGAUCCGCUUCAACGUTT against Mab21l4,1.2
23,GGCCAGCAAAACAAAUGACTT against Slc34a2,-1.01

row,Sequence,z-score
1,GGCACCUCUGCUUUUAAAGTT against Mrm2,0.926
2,GGCAGACAAUCAAUGAAAUTT against Padi4,-0.451
3,CGACGCAUUGAGGCAAUCUTT against Camsap3,-0.483
4,GGUGUUACAUAUGAGGAAUTT against Ociad1,1.61
5,GGCUGGUCUCCAAACCCAATT against F13b,0.229
6,GGCUACGCCCACAAAAGCUTT against H1f6,-2.26 (active)
7,GGCAAUGAUGAGACCUAGUTT against Mybbp1a,0.0956
8,CGUGGAGCUACCAUAUAGGTT against Mob3b,0.581
9,CGGGCUACCAUUAUGGUGATT against Atp6ap2,0.382
10,GGUCAACUAGCAGAAACCATT against Adgrv1,-1.84
11,GGAGCUUAUCAACUACUAUTT against Cltc,-0.181
12,GGAAGUCCUAUGAUUAAACTT against Zfand1,-0.633
13,GGCCAGAAGAUUCCUAAAGTT against Gulp1,3.38 (active)
14,GGCAGGAUAUGUAUUCUGATT against Tmem121b,1.15
15,GCAGUGUCCAAAGCACUUUTT against Slc6a9,-1.14
16,GGGCAGCAAAGAAUUAACUTT against Ptpmt1,-0.619
17,GGAGGCAGUGUUUUGUCAATT against Fgd4,-0.912
18,GGAGAAGUUUAGUGAAGAATT against Rmdn2,-2.48 (active)
19,GGGUUAAUGCAGCUCACGUTT against Lrrtm1,0.425
20,CCAUAUCAGGCAUAGCAGUTT against Nthl1,-0.772
21,GGUCGACUUAAGAUAAUAATT against Itgb6,-0.294
22,GCUAAUCUAUCCGUGUCCUTT against B3gnt3,-0.522
23,GGCAGAGCCAGAAAAAUUGTT against Slc30a1,0.306

row,Sequence,z-score
1,GGAAGGUAUCUGAGGUCCGTT against 2810408A11Rik,-0.106
2,CCUUUUCAAGCUAACAACATT against Gba2,-0.0808
3,GGACUUCAGCAACUAUAGUTT against Ggt7,-0.631
4,GGACAAGAUUCUAAACUGCTT against Wdr37,1.03
5,UGCCCAAGACUCAGAAGUCTT against Igf1,0.0658
6,GCGACUGACACUAACAGAATT against Poc1a,-0.261
7,GGUUUAGGUUUCAUAAUCCTT against Ostc,-0.338
8,CCCAUCAAUAUCAUAUCCATT against Car7,-2.34 (active)
9,GGCCUCUGAGGACAAGUUUTT against Als2cl,0.0383
10,GGCAGCAGCAAGUUUCUUCTT against Rbm38,-2.31 (active)
11,GGUGAUCAACAAUGGCAAUTT against Clec4a3,1.26
12,GCCCGAAUACAGGAAGAUCTT against Hspg2,1.42
13,GCACAUCGAAAAUGCCCUGTT against Cpt1c,-0.154
14,CGAGAGCAUUAAUUACUUCTT against Sulf1,0.621
15,GGAAUGCAGCCAUCCUAUCTT against Mia,0.0985
16,GGACCUCACAAGUGUUUAUTT against Pola1,-0.837
17,GCAAGUGUAGAUAAAGUAUTT against Msi2,0.751
18,GGUGCCAAUCCUUUGGACATT against 4930590J08Rik,3 (active)
19,GCCUAUUGUAGUGUUACAUTT against Cyp2c67,-0.887
20,GCGGCAACAUUCAAAGUGGTT against Itgb2l,-1.94
21,GGCUACUUCUGUACUAGGATT against Gclc,-1.05
22,GCGGGUGAAAUACACCAAGTT against Trim28,-2.2 (active)
23,GGUGACAAAAAGUCAAAGATT against Dis3l2,-0.542
